# Sampled rows, rich in hits. Any-hit rate of the full collection: about 8.1%.
# KB-V1 MDR tox – kills drug-selected multidrug resistant KB-V1 cells. Potency, µM (titrated, usually from 46.1 µM), most hits filed as cytotoxic. KB-V1 MDR cells viability, CellTiter-Glo, 72 h. actives 3.4% (n = 400,000); note: % is set by controls: 0 for no effect and ±100 for the full control effect; nearly all actives have a fitted effect of over 60% in size
#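 KB-V1 MDR subline cells in DMEM (phenol-red free, 10% FBS) exposed to compounds in qHTS concentration series for 72 h at 37 degrees C. Viability read by CellTiter-Glo luminescence; concentration-effect curves fitted after normalization and correction.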
# KB-3-1 tox – KB-3-1 parental cell cytotoxicity; Potency, µM (top dose mostly 46.1 µM), hits mostly cytotoxic; KB-3-1 viability, CellTiter-Glo ATP luminescence, 72 h; actives 1.4% (n = 400,000); note: % is set by controls: 0 for no effect and ±100 for the full control effect; nearly all actives have a fitted effect of over 60% in size
#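 Here the drug-naive KB-3-1 line serves as comparator for MDR sub-line selectivity; cells received compound titrations, 72 h at 37 °C, then CellTiter-Glo readout.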
# SW480 rereplic – inducers of DNA re-replication in SW480 colon cancer cells | SW480 DNA re-replication, Hoechst DNA content imaging, 48 h | AID 624297 | actives 1.8% (n = 340,000) | Potency, µM (series often up to 46.1 µM), for the others: top-dose re-replication activation, actives largely listed as activators; note: % of control where 0% means no effect; nearly all actives have a fitted effect of over 55% in size
#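 Image-based DNA-content assay: after two days of treatment, nuclei were labelled with the DNA dye Hoechst and imaged, and hits were compounds raising the count of nuclei showing high fluorescence intensity.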
# ELG1 DNA repair – inhibitors of ELG1-dependent DNA repair in HEK293T cells. HEK293T ELG1-luciferase reporter, luminescence, 16 h; DNA damage induced by 5-fluorouridine. Potency, µM (titrated, usually from 46.1 µM), inactives show top-dose activity change, negative = inhibition, usual class: inhibitors. AID 504467. actives 2.3% (n = 330,000); note: % is set by controls: 0 for no effect and ±100 for the full control effect; nearly all actives have a fitted effect of over 55% in size
#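 Quantitative HTS, concentration-response format. 2,000 cells/well co-treated with 5-fluorouridine and compound, 16 hr in 5% CO2 at 37 °C; ONE-Glo luminescence read after 30 min.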
# MCF10A rerep – inducers of DNA re-replication in MCF 10A breast cells; AID 624296; actives 2.9% (n = 350,000); Potency, µM (series often up to 46.1 µM), for the others: at the highest dose activity, positive = re-replication, usual class: activators; MCF 10A DNA re-replication, Hoechst nuclear intensity, 48 h; note: % of control where 0% means no effect; nearly all actives have a fitted effect of over 50% in size
# Active calls of the source: *; i = inactive; ? = inconclusive; nt = not tested or not shown. Calls come from the whole dose curve; as a rule, active = well fitted curve in the direction sought with a large enough effect; inconclusive = small, poorly fitted or top-dose-only effect, or another doubt; inactive = no such curve, though single readings can be large; an effect the other way counts as inactive or inconclusive. Potency is the fitted concentration of half-maximal effect.
SMILES,KB-V1 MDR tox,KB-3-1 tox,SW480 rereplic,ELG1 DNA repair,MCF10A rerep
O=c1c2ccccc2sc2ccccc12,?,?,-1%,nt,0%
S=C(NCc1ccco1)Nc1cccc(Cl)c1Cl,i,i,-2%,15µM*,11%
Cc1cccc(CN2C(=O)/C(=C\c3ccc(C(=O)NCCN4CCOCC4)cc3)Sc3ccccc32)c1,?,i,23µM*,21µM*,?
COc1ccc(CC(C)N2CCN(c3cccc(C(F)(F)F)c3)CC2)cc1OC (configuration not stated),18µM*,i,-1%,?,4%
CCN(CC)CCNC(=O)c1ccc(NC(=O)c2cccc(S(=O)(=O)N(C)C3CCCCC3)c2)cc1,i,i,74%,nt,-6%
O=[N+]([O-])c1ccc(N2CCN(CCOc3nonc3-c3ccccc3)CC2)c(Cl)c1,i,i,-3%,-7%,-23%
COc1ccc(-n2nc(C(=O)c3cccs3)cc(-c3nc4ccccc4[nH]3)c2=N)cc1,16µM*,?,?,?,7%
Cc1c(NC(=O)c2ccccc2NS(=O)(=O)c2ccc(Br)cc2)c(=O)n(-c2ccccc2)n1C,23µM*,i,4%,-1%,13%
c1ccc(CSc2nc3ccccc3[nH]2)cc1,i,i,-1%,?,4%
Cc1ccc2cc(CN(Cc3cccs3)Cc3nnnn3C(C)(C)C)c3nnnn3c2c1,nt,nt,nt,-13%,nt
CC(C)NC(=O)C(=O)c1cn(C)c2ccccc12,i,i,-4%,19%,-1%
COc1ccc(NC(=O)Nc2ccc(F)cc2F)c(C)c1,i,i,-11%,?,15%
O=C(NCCN1CCOCC1)c1ccc2c(c1)N(Cc1cccc(F)c1)C(=O)c1ccccc1S2,i,i,-14%,?,11%
Oc1c(C(Nc2cccnc2)c2ccccc2F)ccc2cccnc12 (configuration not stated),i,i,nt,nt,nt
O=C(NNC(=O)c1ccccc1OCc1ccc(F)cc1)c1ccccc1O,nt,nt,3.3µM*,2.3µM*,-3%
CCN(CC)C(=O)c1ccc(Nc2nnc(-c3ccc(O)cc3)c3ccccc23)cc1,?,i,-13%,16µM*,0%
CCc1ccc([C@@H]2CC=C(C(=O)O)[C@H](c3ccc(C)cc3)N2S(=O)(=O)c2ccc(C)cc2)cc1,i,i,13%,-4%,-34%
COC(=O)c1c(NC(=O)COC(=O)c2ccc(O)cc2)sc2c1CCCCC2,i,i,?,?,13µM*
COc1cccc(N(CC(=O)NC2CCCCC2)C(=O)c2snc(C(N)=O)c2N)c1,?,i,-5%,23%,6%
CCCCN(C)/C=N/c1c(C#N)cnn1-c1ccc(C)cc1,5.8µM*,?,4%,?,?
O=C(COC(=O)c1ccco1)c1ccc(Cl)cc1,i,?,?,17%,?
O=C(O)c1ccc(Nc2cc(Cl)c3nonc3c2[N+](=O)[O-])cc1,i,i,?,0%,-6%
COc1ccc(Cl)cc1C(=O)OCC(=O)Nc1sccc1C(N)=O,i,i,12%,23µM*,-1%
c1ccc(Cc2nnc3sc(C4COc5ccccc5O4)nn23)cc1 (configuration not stated),15µM*,i,-3%,-9%,9%
COc1ccc(/C=c2/sc3n(c2=O)C(c2ccccc2OC)C2=C(N=3)c3ccccc3CC2)cc1O (configuration not stated),?,?,5.2µM*,?,18µM*
SMILES,KB-V1 MDR tox,KB-3-1 tox,SW480 rereplic,ELG1 DNA repair,MCF10A rerep
Cc1cc(C)nc(NC(=O)/C=C/c2ccc(Cl)cc2Cl)c1,9.2µM*,i,-31%,?,?
CC1=Nc2ccccc2/C1=C/c1c(C)[nH]c2ccccc12,i,?,10µM*,nt,0.82µM*
CCS(=O)(=O)Nc1ccc(C2=NN(C(=O)c3ccco3)C(c3cccs3)C2)cc1 (configuration not stated),?,?,-5%,0%,?
O=C(NC(=S)NC1CCCC1)c1ccccc1Br,i,i,-696%,17%,2%
C/C(=N\NC(=O)c1cc(-c2ccncc2)nc2ccccc12)c1ccc(N2CCOCC2)cc1,i,i,-22%,-4%,5.8µM*
CCOc1ccccc1NC(=O)c1cc2cc(C)ccc2n1C,8.2µM*,?,nt,nt,nt
C=CCC[C@@H](Cc1ccc(F)cc1)C(=O)OC[C@@H](Cc1c[nH]c2ccccc12)NC(=O)[C@@H](CC=C)CC(=O)NCCO,i,i,?,?,?
Cc1ccc(Sc2ncccc2N)cc1,i,i,21µM*,nt,?
COCC(=O)Oc1c(Sc2ccccc2[N+](=O)[O-])c(C)nn1C(C)(C)C,i,i,0%,-9%,-2%
Cc1ccc(CNC(=O)CCn2nc(-c3ccc(Cl)cc3)ccc2=O)cc1,23µM*,i,-4%,-11%,4%
CN(C)c1ccc(/C=C(/C(=O)c2ccc(Cl)cc2Cl)n2cncn2)cc1,5.2µM*,23µM*,18µM*,?,?
Cc1cccc(OCc2nnc(SCC(=O)N(C(C)C)C(C)C)n2Cc2ccco2)c1C,10µM*,i,21µM*,?,?
CCCCCCC(=O)NNC(=O)c1c(O)c2ccccc2n(CC)c1=O,?,i,20%,-10%,20%
NC(=S)N/N=C/c1ccc2cccc(OCc3ccccc3)c2n1,i,i,14%,-13%,?
O=C(O)/C=C/c1cn(-c2ccccc2)nc1-c1ccccc1,i,i,-23%,15%,0%
CCOC(=O)N1CC=C2C(C#N)=C(N)C(C#N)(C#N)[C@H](c3ccsc3)[C@H]2C1,15µM*,?,12%,-25%,12%
CCOc1cc(N2CCOCC2)c(OCC)cc1NC(=O)c1nc2nc(C)cc(C)n2n1,i,i,-2%,7.9µM*,2%
CC(=O)c1ccc(NC(=S)Nc2ccc(N3CCOCC3)cc2)cc1,i,i,3%,-9%,-5%
Cc1[nH]n(-c2ccc([N+](=O)[O-])cc2)c(=O)c1C=NCCN1CCN(C(=O)c2ccc(Br)cc2)CC1,i,?,1%,?,14%
O=C(CCNC(=O)c1ccc(Cl)cc1)NC1CCCCCC1,nt,nt,-2%,?,?
CCOC(=O)CC(=O)CSc1ccc2nnc(-c3cccc(F)c3)n2n1,i,i,14%,?,30%
COc1cc(OC)c(/C=N/n2c(C)nnc2C)c(OC)c1,i,i,-120%,-4%,26µM*
O=C(NC(C(=O)c1ccccc1)n1cnccc1=O)c1ccccc1 (configuration not stated),i,i,-3%,?,-3%
N=c1c(C(=O)NCC2CCCO2)cc2c(=O)n3ccccc3nc2n1Cc1ccccc1Cl (configuration not stated),i,?,21µM*,-27%,3.3µM*

# Screening data (PubChem)
